Assay results: the supplement of paper PMC11018630
Where a name gives a salt, the structure may show the parent alone. ± gives the standard deviation of the averaged measurements. In all, about 1,100 compounds were measured (“day of extracellular matrix detachment from plate”: median about 16, lowest 2% from about 10 on). The full list was thinned out, with the lowest values kept by preference.

tested on: RDEB dermal fibroblasts EB71; experiment: day of extracellular matrix detachment from plate (days); higher = delayed detachment (less fibrotic matrix); details: compound concentration: 10 uM

| SMILES | day of extracellular matrix detachment from plate |
| --- | --- |
| O=C(O)CCC(=O)c1ccc(-c2ccccc2)cc1 [Fenbufen] | 13 |
| Nc1nc(=O)n([C@@H]2CS[C@H](CO)O2)cc1F [Emtricitabine] | 19.3 ± 6.3 |
| O=c1ccn([C@@H]2O[C@H](CO)[C@@H](O)[C@H]2O)c(=O)[nH]1 [Uridine] | 12 |
| COc1ccc(CC2c3cc(OC)c(OC)cc3CC[N+]2(C)CCC(=O)OCCCCCOC(=O)CC[N+]2(C)CCc3cc(OC)c(OC)cc3C2Cc2ccc(OC)c(OC)c2)cc1OC (stereo not given) [Atracurium Besylate] | 15.7 ± 6.3 |
| COc1ccc(C[C@@H]2c3cc(OC)c(OC)cc3CC[N@+]2(C)CCC(=O)OCCCCCOC(=O)CC[N@@+]2(C)CCc3cc(OC)c(OC)cc3[C@H]2Cc2ccc(OC)c(OC)c2)cc1OC [Cisatracurium Besylate] | 10 ± 1.7 |
| CCC(=O)O[C@@H](O[P@](=O)(CCCCc1ccccc1)CC(=O)N1C[C@H](C2CCCCC2)C[C@H]1C(=O)O)C(C)C [Fosinopril Sodium] | 19 |
| OC(Cn1cncn1)(Cn1cncn1)c1ccc(F)cc1F [Fluconazole] | 12.7 ± 2.9 |
| Nc1ccc(C(=O)NCC(=O)O)cc1 [Sodium 4-aminohippurate Hydrate] | 13 |
| Cn1c(=O)c2c(ncn2CC2OCCO2)n(C)c1=O [Doxofylline] | 13 |
| CN(C)CCC[C@@]1(c2ccc(F)cc2)OCc2cc(C#N)ccc21 [Escitalopram Oxalate] | 13 |
| OC[C@@H](O)[C@@H](O)[C@H](O)[C@@H](O)CO [Sorbitol] | 16 |
| O=C[C@H](O)[C@@H](O)[C@H](O)CO [Xylose] | 10 ± 1.7 |
| OC[C@@H](O)[C@@H](O)[C@H](O)[C@H](O)CO [D-Mannitol] | 13.7 ± 8.1 |
| COc1cc2ncnc(Nc3ccc(F)c(Cl)c3)c2cc1OCCCN1CCOCC1 [Gefitinib (ZD1839)] | 29.4 ± 6 |
| N#C[C@@H]1C[C@@H]2C[C@@H]2N1C(=O)[C@@H](N)C12CC3CC(CC(O)(C3)C1)C2 [Saxagliptin hydrate] | 16.3 ± 1.1 |
| CCCc1nc(C)c2c(=O)nc(-c3cc(S(=O)(=O)N4CCN(CC)CC4)ccc3OCC)[nH]n12 [Vardenafil HCl Trihydrate] | 16 |
| COC(=O)C1=C(C)NC(C)=C(C(=O)OCCN2CCN(C(c3ccccc3)c3ccccc3)CC2)C1c1cccc([N+](=O)[O-])c1 (stereo not given) [Manidipine] | 20.3 ± 2.3 |
| COC(=O)C1=C(C)NC(C)=C(C(=O)OCCN2CCN(C(c3ccccc3)c3ccccc3)CC2)C1c1cccc([N+](=O)[O-])c1 (stereo not given) [Manidipine 2HCl] | 18.3 ± 4 |
| O=C(c1cc(Cc2n[nH]c(=O)c3ccccc23)ccc1F)N1CCN(C(=O)C2CC2)CC1 | 27.8 ± 5.5 |
| CC1(C)S[C@@H]2[C@H](NC(=O)C(C(=O)O)c3ccccc3)C(=O)N2[C@H]1C(=O)O (stereo not given in full) [Carbenicillin disodium] | 18 |
| CSc1nc2cc(Cl)c(Oc3cccc(Cl)c3Cl)cc2[nH]1 [Triclabendazole] | 13 |
| CN(C)/N=N/c1[nH]cnc1C(N)=O [Dacarbazine] | 11 |
| CCC[C@H](N[C@@H](C)C(=O)N1[C@H](C(=O)O)C[C@@H]2CCCC[C@@H]21)C(=O)OCC [Perindopril Erbumine] | 21 ± 1.7 |
| OC(CCN1CCCC1)(c1ccccc1)C1CCCCC1 (stereo not given) [Procyclidine HCl] | 16 ± 1.7 |

| SMILES | day of extracellular matrix detachment from plate |
| --- | --- |
| CC1(C)S[C@@H]2[C@H](NC(=O)Cc3ccccc3)C(=O)N2[C@H]1C(=O)O [Penicillin G Sodium] | 13 |
| CC1(C)[C@H](C(=O)O)N2C(=O)C[C@H]2S1(=O)=O [Sulbactam] | 10 ± 1.7 |
| C[C@]1(Cn2ccnn2)[C@H](C(=O)O)N2C(=O)C[C@H]2S1(=O)=O [Tazobactam] | 20 ± 1.7 |
| CC1(C)[C@H](C(=O)O)N2C(=O)C[C@H]2S1(=O)=O [Sulbactam sodium] | 11 ± 1.7 |
| CC(C)(Oc1ccc(Cl)cc1)C(=O)O [Clofibric Acid] | 13 |
| CC(=O)O[C@]1(C(C)=O)CC[C@H]2[C@@H]3C[C@H](C)C4=CC(=O)C=C[C@]4(C)[C@@]3(F)[C@@H](O)C[C@@]21C [Fluorometholone Acetate] | 27.2 ± 3.5 |
| N#CC(c1ccc(Cl)cc1)c1c(Cl)cc(-n2ncc(=O)[nH]c2=O)cc1Cl (stereo not given) [Diclazuril] | 15.7 ± 6.3 |
| O=C(O)CCc1nc2ccccc2[nH]1 [Procodazole] | 13 |
| N#C/C(=C1/SC[C@@H](c2ccc(Cl)cc2Cl)S1)n1ccnc1 [Luliconazole] | 13 |
| C[N+]1(C)CCC(OC(=O)C(O)(c2ccccc2)C2CCCC2)C1 (stereo not given) [Glycopyrrolate] | 20.3 ± 2.9 |
| CCN(CC)CCOCCOC(=O)C(CC)(CC)c1ccccc1 [Oxeladin Citrate] | 13 |
| CN1C2=CC(=O)/C(=N\NC(N)=O)C=C2CC1S(=O)(=O)O (stereo not given) [Carbazochrome sodium sulfonate (AC-17)] | 16.7 ± 2.3 |
| C/C(O)=C(\C#N)C(=O)Nc1ccc(C(F)(F)F)cc1 [Teriflunomide] | 13 |
| C[C@@](Cc1ccc(O)c(O)c1)(NN)C(=O)O [Carbidopa] | 15.7 ± 6.3 |
| NCCc1ccc(O)c(O)c1 [Dopamine HCl] | 15.7 ± 6.3 |
| C[C@](N)(Cc1ccc(O)c(O)c1)C(=O)O [Methyldopa] | 10.3 ± 1.1 |
| CO/N=C(\C(=O)N[C@@H]1C(=O)N2C(C(=O)O)=C(COC(N)=O)CS[C@H]12)c1ccco1 [Cefuroxime sodium] | 17 |
| NCCCCC(NC(=O)C1CCCN1C(=O)C1CSSCC(N)C(=O)NC(Cc2ccc(O)cc2)C(=O)NC(Cc2ccccc2)C(=O)NC(CCC(N)=O)C(=O)NC(CC(N)=O)C(=O)N1)C(=O)NCC(N)=O (stereo not given) [Lypressin Acetate] | 23 ± 1.7 |
| COc1cc(Nc2ncc3c(n2)-c2ccc(Cl)cc2C(c2c(F)cccc2OC)=NC3)ccc1C(=O)O [Alisertib (MLN8237)] | 25 |
| CC[C@H](NC(=O)[C@H](C)NC)C(=O)N1C[C@@H](O)C[C@H]1Cc1c(-c2[nH]c3cc(F)ccc3c2C[C@@H]2C[C@H](O)CN2C(=O)[C@H](CC)NC(=O)[C@H](C)NC)[nH]c2cc(F)ccc12 [Birinapant] | 19 ± 6.9 |
| CC(=O)O[C@]1(C(C)=O)CC[C@H]2[C@@H]3C[C@H](C)C4=CC(=O)CC[C@]4(C)[C@H]3CC[C@@]21C [Medroxyprogesterone acetate] | 19.3 ± 6.3 |
| [I-].[K+] [Potassium Iodide] | 15.7 ± 6.3 |
| CCN1CC(CCN2CCOCC2)C(c2ccccc2)(c2ccccc2)C1=O (stereo not given) [Doxapram HCl] | 18 |
| CN(C)CCc1c[nH]c2ccc(CS(=O)(=O)N3CCCC3)cc12 [Almotriptan Malate] | 19.3 ± 6.3 |

| SMILES | day of extracellular matrix detachment from plate |
| --- | --- |
| NC(=O)Cc1cccc(C(=O)c2ccccc2)c1N [Nepafenac] | 14.3 ± 2.9 |
| CN1CCC(=C2c3ccccc3CCc3cccnc32)CC1 [Azatadine dimaleate] | 18 |
| Cc1ccc(NC(=O)c2ccc(CN3CCN(C)CC3)cc2)cc1Nc1nc(-c2cccnc2)cs1 [Masitinib (AB1010)] | 36 |
| CC(C)(C)c1nc(-c2cccc(NS(=O)(=O)c3c(F)cccc3F)c2F)c(-c2ccnc(N)n2)s1 | 32.5 ± 2.1 |
| CO/N=C(\C(=O)N[C@@H]1C(=O)N2C(C(=O)OCOC(=O)C(C)(C)C)=C(/C=C\c3scnc3C)CS[C@H]12)c1csc(N)n1 [Cefditoren pivoxil] | 15.7 ± 6.3 |
| CCOC(=O)[C@H](CCc1ccccc1)N[C@H]1CS[C@H](c2cccs2)CN(CC(=O)O)C1=O [Temocapril HCl] | 19.3 ± 6.3 |
| CCC[S+]([O-])c1ccc2[nH]c(NC(=O)OC)nc2c1 (stereo not given) [Albendazole Oxide] | 16 |
| CC1(C)S[C@@H]2[C@H](NC(=O)[C@H](N)c3ccc(O)cc3)C(=O)N2[C@H]1C(=O)O [Amoxicillin] | 16.7 ± 2.3 |
| CC1(C)S[C@@H]2[C@H](NC(=O)[C@H](N)c3ccc(O)cc3)C(=O)N2[C@H]1C(=O)O [Amoxicillin Sodium] | 15.7 ± 6.3 |
| CC(C)C(=O)Oc1ccc(CO)cc1[C@H](CCN(C(C)C)C(C)C)c1ccccc1 [Fesoterodine Fumarate] | 15.7 ± 6.3 |
| O=C(O)c1ccccc1 [Benzoic Acid] | 13 |
| Cc1nc(=O)c2cc(CN(C)c3ccc(C(=O)N[C@@H](CCC(=O)O)C(=O)O)s3)ccc2[nH]1 [Raltitrexed] | 25 |
| NS(=O)(=O)c1cc2c(cc1Cl)N=C(CSCc1ccccc1)NS2(=O)=O [Benzthiazide] | 13 |
| CC(=O)O[C@]1(C(C)=O)CC[C@H]2[C@@H]3C=C(Cl)C4=CC(=O)CC[C@]4(C)[C@H]3CC[C@@]21C [Chlormadinone acetate] | 26.2 ± 10 |
| CO[C@@H]1[C@@H](OC(N)=O)[C@@H](O)[C@H](Oc2ccc3c(O)c(NC(=O)c4ccc(O)c(CC=C(C)C)c4)c(=O)oc3c2C)OC1(C)C [Novobiocin Sodium] | 15.7 ± 6.3 |
| O=S(=O)(O)Oc1ccc(C(c2ccc(OS(=O)(=O)O)cc2)c2ccccn2)cc1 [Sodium Picosulfate] | 14.5 ± 4 |
| Cc1cccc(C)c1NC(=O)C1CCCCN1C (stereo not given) [Mepivacaine HCl] | 16.5 ± 6.2 |
| C[N+](C)(C)CCO.[Cl-] [Choline Chloride] | 13 |
| O=C(CCCCCCNC(=O)c1cnc(N(c2ccccc2)c2ccccc2)nc1)NO [Rocilinostat (ACY-1215)] | 27 |
| Cc1nnc(C(C)C)n1C1C[C@H]2CC[C@@H](C1)N2CC[C@H](NC(=O)C1CCC(F)(F)CC1)c1ccccc1 (stereo in doubt) [Maraviroc] | 12 |
| NC[C@H]1CC[C@H](C(=O)O)CC1 [Tranexamic Acid] | 23 ± 1.7 |
| CC1(O)CCC(C(C)(C)O)CC1 (stereo not given) [Terpin (hydrate)] | 17 |
